SMILES strings stand for the structures. Records with an inconclusive call do not appear. Entries that show only a call come without a potency. A number with no mark means an inactive call. Calls of active or inactive are those of the source. The call rests on the fitted dose curve; in most records, active means well fitted inhibition curve with a large enough effect in the repeat runs; inconclusive means weak or mixed curves; inactive means flat fitted curve, though single readings scatter.

Here are results for 40 compounds from PubChem BioAssay (Tox21).

Sequence of Voltage-gated inwardly rectifying potassium channel KCNH2 (Homo sapiens) (Q12809 whole entry, looked up): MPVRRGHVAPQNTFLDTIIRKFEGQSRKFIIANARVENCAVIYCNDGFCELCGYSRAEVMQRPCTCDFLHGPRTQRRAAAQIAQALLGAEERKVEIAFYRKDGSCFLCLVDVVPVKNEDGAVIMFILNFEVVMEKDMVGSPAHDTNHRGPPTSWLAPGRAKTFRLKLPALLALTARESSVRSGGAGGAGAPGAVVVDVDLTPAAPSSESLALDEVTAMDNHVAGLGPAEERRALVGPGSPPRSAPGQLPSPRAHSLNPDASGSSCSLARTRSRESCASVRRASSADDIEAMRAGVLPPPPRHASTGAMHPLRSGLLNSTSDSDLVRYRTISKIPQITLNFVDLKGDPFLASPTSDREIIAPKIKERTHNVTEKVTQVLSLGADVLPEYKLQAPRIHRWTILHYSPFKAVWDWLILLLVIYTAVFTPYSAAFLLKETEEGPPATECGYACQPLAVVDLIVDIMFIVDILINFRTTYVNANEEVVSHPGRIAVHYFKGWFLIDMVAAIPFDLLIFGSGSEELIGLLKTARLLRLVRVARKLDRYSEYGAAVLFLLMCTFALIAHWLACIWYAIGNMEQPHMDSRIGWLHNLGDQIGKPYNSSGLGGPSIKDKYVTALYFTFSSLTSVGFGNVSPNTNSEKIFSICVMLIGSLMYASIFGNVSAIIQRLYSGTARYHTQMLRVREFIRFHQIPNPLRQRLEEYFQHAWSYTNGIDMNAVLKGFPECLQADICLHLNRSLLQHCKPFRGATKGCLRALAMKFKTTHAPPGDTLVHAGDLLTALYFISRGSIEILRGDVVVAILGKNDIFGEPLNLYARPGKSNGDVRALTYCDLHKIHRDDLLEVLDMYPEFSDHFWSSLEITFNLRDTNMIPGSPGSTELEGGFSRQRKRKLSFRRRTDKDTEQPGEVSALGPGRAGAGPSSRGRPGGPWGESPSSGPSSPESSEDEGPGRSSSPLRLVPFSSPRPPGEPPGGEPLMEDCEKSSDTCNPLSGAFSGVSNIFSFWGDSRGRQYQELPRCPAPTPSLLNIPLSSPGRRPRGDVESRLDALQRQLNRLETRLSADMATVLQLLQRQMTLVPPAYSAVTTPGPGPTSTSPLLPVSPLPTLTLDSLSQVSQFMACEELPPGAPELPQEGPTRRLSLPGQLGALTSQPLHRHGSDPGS

The experiment concerns the target Voltage-gated inwardly rectifying potassium channel KCNH2 (Homo sapiens) (UniProt Q12809). Nature of the experiment: Human Ether-a-go-go-Related Gene (hERG) channel small molecule antagonists: fluorescence cell-based qHTS assay (AID 1671200). Further: nearly all actives have a fitted effect of over 50% in size. The following applies: hERG-U2OS cells, FluxOR thallium flux fluorescence; series mostly up to 76.8 µM. From the text: National Center for Advancing Translational Sciences [NCATS]
U.S. Environmental Protection Agency [EPA]
National Institutes of Environmental Health Sciences [NIEHS]
National Toxicology Program [NTP]
U.S. Food and Drug Administration [FDA]
Mutations in the hERG channel cause Long QT (LQT) syndrome. LQT syndrome is a cardiac disorder which can cause ventricle arrhythmia and sudden death. Additionally, compounds which block the hERG channel can cause acquired LQT syndrome. Several FDA approved drugs have been removed from the market due to their hERG blocking activity. A cell-based hERG channel inhibition assay can be used to screen chemical compounds that inhibit hERG channel. This assay measures hERG channel activity using thallium ions as surrogate ions to measure potassium into the cells.
Tox21 Assay Protocol Summary:
hERG-U2OS cells were resuspended in culture medium and dispensed into 1536-well, black wall/clear-bottom plates at 1000cells/well/3uL using a Multidrop Combi dispenser (Thermo Fisher, Waltham, MA). After plates were incubated at 37 C overnight, 3 uL of Loading Buffer provided by FluxOR II Potassium Ion Channel Assay kit (Thermo, Carlsbad, CA) was added to each well. The assay plates were then incubated at room temperature in the dark for 1h. […] After the assay plates were incubated at room temperature for 10 min, 1 uL of Stimulus Buffer provided by FluxOR II Potassium Ion Channel Assay kit was added into each well and fluorescence intensity (480nm excitation/540nm emission) was continuously measured for 2 min at 1 second intervals using a Functional Drug Screening System (FDSS) 7000EX kinetic plate reader (Hamamatsu, Japan).
Background: The hERG channel carries a current that helps repolarise heart muscle cells.
Consider `COC(=O)c1ccc(C(=O)O)cc1`, for which the Potency entry was “inactive”. For the compound `CCC(C)(C)C`, the Potency entry is “inactive”.

In the case of `CC(=O)OC1CCC(C(C)(C)C)CC1` (stereo not given), the Potency entry is “inactive”. On the same count and under the same terms, the same measure for `Cc1ccc(Br)cc1`: “inactive”.

For the compound `Nc1cc(S(=O)(=O)O)ccc1O`, the Potency entry was “inactive”. Same read-out and setting: the same measure for `CC(CN1CC(=O)NC(=O)C1)N1CC(=O)NC(=O)C1` (stereo not given): “inactive”; for `CCCCCCCCCCCC(C)=O`: “inactive”. With `Cc1ccc(O)c([N+](=O)[O-])c1`, the Potency entry is “inactive”. The same measure, in the same setting: the same measure for `O=C(O)/C=C(\CC(=O)O)C(=O)O`: “inactive”; for `O=C(O)Cc1ccccc1Oc1ccc(Cl)cc1Cl`: “inactive”. Turning to `CO/N=C(\C(=O)O)c1csc(NC(=O)CCl)n1`, the Potency result was “inactive”. On to `CC(C)(C)OC(=O)c1ccccc1C(=O)O`, for which the Potency entry is “inactive”. Same read-out and setting: to `CNC(C)=O` belongs “inactive”; to `CCCCCCCCS(=O)(=O)O`, “inactive”.

With `CC(C)(C)c1ccc(N)cc1`, the Potency entry was “inactive”. For `CC(C)OCCO`, the Potency result is “inactive”. Consider `CCCC(=O)C(CC)Sc1ccoc1C` (stereo not given), for which the Potency result is “inactive”. Regarding `CC(C)C[P+](C)(CC(C)C)CC(C)C`, the Potency result was “inactive”. With `C=CCON/C(CCC)=C1\C(=O)CC(C)(C)C(C(=O)OC)=C1O`, the Potency entry was “inactive”. On to `CCCCN(CCCC)CCCCCCN(CCCC)CCCC`, for which the Potency result is “inactive”. Take `CCCCc1ccc(Cl)cc1`: the Potency result is “inactive”. Same read-out and setting: to `Clc1ccc2c(c1)Nc1ccccc1S2` belongs “inactive”; to `Cc1cc(O)c(Cl)cc1C`, “inactive”. Same read-out and setting: the same measure for `O=c1c(O)c(O)c1=O`: “inactive”; for `NNC(=O)OCc1ccccc1`: “inactive”.

As to `N=C(N)N1CCc2ccccc2C1`, the activity change, negative = inhibition was -6.17% [at 6.97 µM]. As to `c1cc2ccc3ccc4ccc5cccc6c(c1)c2c3c4c56`, the activity change, negative = inhibition is 0.437% [at 2.72 µM]. Regarding `O=C(c1ccccc1)c1cccc(O)c1`, the Potency entry was “inactive”. Take `CC[C@@]1(c2ccccc2)NC(=O)N(C)C1=O`: the Potency result was “inactive”.

With `CN(C)CCCN(C)C`, the activity change, negative = inhibition was 0.578% [at 6.97 µM]. On to `CC/C=C/CCCCCCCCCCOC(C)=O`, for which the Potency entry is “inactive”. For the compound `C=CC(=O)CC`, the Potency entry is “inactive”. `C=CCCCCCCCCOC(C)=O`: the Potency entry is “inactive”.

For `Clc1cc(Cl)c(Cl)c(Cl)c1Cl`, the Potency result is “inactive”. In the case of `CC(C)c1cc(C(C)C)cc(C(C)C)c1`, the Potency result was “inactive”. For `CCC(C)c1nccnc1OC` (stereo not given), the Potency result is “inactive”. Consider `COC(=O)c1cc(Cl)c(NC(C)=O)cc1OC`, for which the Potency entry was “inactive”. On to `CC(C)(C)C(=O)NCCCC(=O)O`, for which the Potency result was “inactive”. For `O=C(CCBr)N1CCN(C(=O)CCBr)CC1`, the Potency result is “inactive”. Consider `CC1(C)C(=O)C(C)(C)C1=O`, for which the Potency entry is “inactive”.
